Assay results reported in PubChem BioAssay (NCATS).
Records with an inconclusive call do not appear. Unmarked numbers belong to inactive results. Activity calls are given as the source filed them. Calls come from the whole dose curve; as a rule, active = well fitted inhibition curve with a large enough effect; inconclusive = small, poorly fitted or top-dose-only effect; inactive = no such curve, though single readings can be large or run the other way.

experiment: qHTS to identify inhibitors of the type 1 interferon - major histocompatibility complex class I in skeletal muscle: primary screen against the NCATS Mechanism Interrogation Plate v5.0 (MIPE) Libary (AID 1347411); settings: iHSKM cells + IFN-b, HiBiT-tagged MHC-I luminescence, 24 h; series mostly up to 45.8 µM; activity change, negative = inhibition: at the top concentration; note: nearly all actives have a fitted effect of over 65% in size;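 for activity change, negative = inhibition: plate controls were vehicle for no effect and reference inhibitor for full effect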
Outline: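 Cells were genome-edited human myoblasts carrying a HiBit tag on endogenous HLA-B. They were treated with IFN-beta (4.0 ng/ml) and titrated compounds (top 46 uM) for 24 hrs before lytic HiBiT detection.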
Potency is the fitted concentration of half-maximal effect.

Row | SMILES | Potency | activity change, negative = inhibition
1 | COc1cccc(-c2cc(F)ccc2C2Cc3nc(N)nc(C)c3C(=O)N2)n1 (stereo unspecified) | 58.7 nM (active) | –
2 | N#Cc1ccnc(Nc2cc(C3CCN(C4COC4)CC3)cc(N3CCC(F)(F)C3)n2)c1 | 2340 nM (active) | –
3 | COc1ccc(CNc2nc(N(CCO)CCO)nc3c2ncn3C(C)C)cc1 | 4660 nM (active) | –
4 | COc1c(C)cc(NC(=O)c2nn(Cc3ccc(F)cc3)c3c2CN(C(=O)c2ccc[nH]2)C[C@]3(C)C(N)=O)cc1C | – | -14.7% [at 8.44 µM]
5 | Cn1ncnc1[C@H]1c2n[nH]c(=O)c3cc(F)cc(c23)N[C@@H]1c1ccc(F)cc1 | – | -25.5%
6 | NC(=O)c1cnc(N[C@@H]2CCCC[C@@H]2N)nc1Nc1cccc(-n2nccn2)c1 | 13100 nM (active) | –
7 | Cc1ccc(C(=O)Nc2ccc(CN3CCN(C)CC3)c(C(F)(F)F)c2)cc1C#Cc1cnc2[nH]ncc2c1 | 117 nM (active) | –
8 | COc1cc(S(C)(=O)=O)ccc1Nc1nc2ccc(-c3ccc(NC(=O)[C@H](C)c4ccc(F)cc4)cc3)cn2n1 | – | 17.2%
9 | COC(=O)N1CC2(CC2)C[C@H](C(=O)NO)[C@H]1C(=O)N1CCN(c2ccccc2)CC1 | – | 8.38%
10 | CCN(c1cc(-c2ccc(CN3CCOCC3)cc2)cc(C(=O)NCc2c(C)cc(C)[nH]c2=O)c1C)C1CCOCC1 | – | -69.9%
11 | O=C(Cc1cccc(OC(F)(F)F)c1)Nc1ccc(CCCCc2nnc(NC(=O)Cc3ccccn3)s2)nn1 | – | -22.9%
